In the library only some 1.8% were active in any assay of this set; here they are far more common.
UBC9 SUMO inh = inhibitors of human SUMOylation (UBC9); HTRF SUMOylation assay, SAE1/SAE2 + UBC9, in vitro; 0.36% of 290,000 active; AID 2006; inhibition, % at 35 µM; P63279; in the data active = inhibition above about 50%, passing the limit was not always enough
pCIP destab = p/CIP protein destabilization. F442A p/CIP-EGFP cells, EGFP fluorescence, 16 h. decrease of EGFP signal, % at 10 µM. 0.01% of 290,000 active. AID 1984;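 active = EGFP signal decrease of at least 30% at 10 µM or well 3 SD below plate mean, unless failing retest; inactive = the rest, including hits failing retest or dose response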
Target sequence (Q05BA5 1-1403): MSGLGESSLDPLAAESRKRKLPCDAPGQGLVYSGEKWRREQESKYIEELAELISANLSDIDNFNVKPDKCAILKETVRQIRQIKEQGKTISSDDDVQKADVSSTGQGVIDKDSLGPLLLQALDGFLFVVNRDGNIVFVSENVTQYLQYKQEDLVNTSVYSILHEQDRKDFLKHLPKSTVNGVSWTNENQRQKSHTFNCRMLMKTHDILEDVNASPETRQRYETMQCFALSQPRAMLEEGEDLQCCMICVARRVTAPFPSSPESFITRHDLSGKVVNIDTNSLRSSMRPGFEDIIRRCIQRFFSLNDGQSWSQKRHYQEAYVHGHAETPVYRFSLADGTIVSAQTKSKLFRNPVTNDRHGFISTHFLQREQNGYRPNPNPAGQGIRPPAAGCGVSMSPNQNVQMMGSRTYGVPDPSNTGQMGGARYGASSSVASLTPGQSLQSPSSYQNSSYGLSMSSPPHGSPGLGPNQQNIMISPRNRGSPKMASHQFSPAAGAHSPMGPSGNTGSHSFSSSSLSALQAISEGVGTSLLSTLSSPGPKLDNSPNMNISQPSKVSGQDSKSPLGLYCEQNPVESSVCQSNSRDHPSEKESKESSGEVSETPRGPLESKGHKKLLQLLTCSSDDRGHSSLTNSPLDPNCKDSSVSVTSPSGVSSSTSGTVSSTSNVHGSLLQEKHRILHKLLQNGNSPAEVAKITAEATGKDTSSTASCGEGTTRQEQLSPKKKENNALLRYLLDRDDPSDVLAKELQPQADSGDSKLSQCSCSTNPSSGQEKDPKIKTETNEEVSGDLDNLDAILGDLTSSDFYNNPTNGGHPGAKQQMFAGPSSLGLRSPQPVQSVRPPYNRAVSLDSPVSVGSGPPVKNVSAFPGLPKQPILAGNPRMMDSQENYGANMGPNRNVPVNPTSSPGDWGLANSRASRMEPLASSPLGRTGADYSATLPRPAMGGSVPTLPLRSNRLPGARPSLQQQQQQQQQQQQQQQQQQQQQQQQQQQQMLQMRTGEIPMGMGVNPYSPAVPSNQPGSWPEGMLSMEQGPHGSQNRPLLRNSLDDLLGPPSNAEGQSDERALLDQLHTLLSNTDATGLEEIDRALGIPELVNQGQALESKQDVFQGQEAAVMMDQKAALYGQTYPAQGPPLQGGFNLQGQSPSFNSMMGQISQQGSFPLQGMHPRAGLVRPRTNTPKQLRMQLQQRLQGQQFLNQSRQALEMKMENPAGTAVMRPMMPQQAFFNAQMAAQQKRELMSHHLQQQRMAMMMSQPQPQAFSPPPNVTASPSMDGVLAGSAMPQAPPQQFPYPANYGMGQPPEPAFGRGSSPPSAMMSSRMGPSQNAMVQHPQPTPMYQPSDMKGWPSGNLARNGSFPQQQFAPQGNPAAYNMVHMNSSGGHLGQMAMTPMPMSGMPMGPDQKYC
NadD inh = blocks S. aureus nicotinate mononucleotide adenylyltransferase; inhibition, % at 20 µM; 0.78% of 360,000 active; purified NadD enzyme, colorimetric absorbance read-out; AID 602399; in the data active = inhibition above about 26%
PHOSPHO1 block = blocks human PHOSPHO1 phosphatase activity | inhibition, % at 13.3 µM | AID 1565 | Q8TCT1 | 1.1% of 290,000 active | recombinant PHOSPHO1, absorbance phosphatase assay; in the data active = inhibition above about 60%
NadD conf = NadD (S. aureus) inhibition, single concentration confirmation; shares compounds with NadD inh; purified S. aureus NadD, colorimetric enzyme assay; inhibition, % at 20 µM; 13% of 2,000 active; AID 624309; in the data active = inhibition mostly above about 42%, no sharp cut-off; inactive = mostly below about 42%
Hits are given with their value; i = inactive; nt = no result given.

SMILES	UBC9 SUMO inh	pCIP destab	NadD inh	PHOSPHO1 block	NadD conf
CC(=O)N(CCC(c1ccccc1)c1ccco1)Cc1cccs1 (centres undefined)	i	i	i	i	nt
O=C(Nc1ccc(Oc2ccc3c(c2)C(=O)N(c2ccc(O)cc2)C3=O)cc1)c1cccs1	i	i	33.6	i	i
S=c1[nH]nc(COc2ccc(Cl)cc2)n1C1CCCCC1	i	i	35	i	i
COc1ccc(C(=O)/C=C/Nc2ccc(S(=O)(=O)Nc3cc(OC)nc(OC)n3)cc2)c(OC)c1	i	i	32	i	i
CCc1ccc(C2=NNC(=Nc3cccc(S(=O)(=O)N(C)C)c3)SC2)cc1	i	i	34	i	i
CCOC(=O)Cn1cc(/C=N/NC(=O)c2cc3ccccc3o2)c2ccccc21	i	i	i	i	nt
Cc1ccccc1C(=O)Nc1nc(-c2cccnc2)cs1	i	i	30	i	i
CC(C)C[C@H]1CNC(=S)N1CC1CCCN1C[C@H](Cc1ccccc1)N1C[C@H](Cc2ccc(O)cc2)N(CC2CCCCCC2)C1=S (some centres undefined)	nt	nt	31.5	nt	i
CC12CCC(=O)C=C1CCC1C2CCC2(C)C(c3csc(N)n3)CCC12 (centres undefined)	nt	nt	i	nt	nt
CC1C(=O)N(Cc2cn(CCC3OCCCO3)nn2)CCS(=O)(=O)N1Cc1ccc(-c2ccc(Cl)cc2)cc1 (centres undefined)	nt	nt	i	nt	nt
CCOC(=O)C1=C(CSc2nc(-c3ccccc3)ccc2C#N)OC(N)=C(C#N)C1c1ccccc1 (centres undefined)	i	i	36.9	i	i
FC(F)(F)c1nnc(-c2ccccc2)nc1Sc1ccc(Cl)cc1	i	i	33	i	i
COc1cccc(C(C)(O)c2nc(-c3cccc(C(C)C)c3)cs2)c1 (centres undefined)	nt	nt	i	nt	nt
CC(=O)c1ccc(NC(=O)COC(=O)c2c3c(nc4ccccc24)/C(=C\c2cccs2)CCC3)cc1	i	i	27.2	i	i
O=C(C1=C[C@@H](c2ccc(Br)cc2)C[C@@H](OCc2ccc(CO)cc2)O1)N1CCN(Cc2ccc3c(c2)OCO3)CC1	i	i	i	i	nt
Cc1nnc(-c2ccco2)c2cn(-c3cccc(Br)c3)nc12	i	i	37	i	i
O=C(C[C@H]1C(=O)N(C2CCCCC2)C[C@@H]1c1ccccc1)Nc1ccc(Br)cc1	nt	nt	i	nt	nt
Cc1cc(C)cc(OC(C)C(=O)Nc2ccc3c(c2)n(C)c(=O)n3C)c1 (centres undefined)	i	i	i	i	nt
O=c1c(-c2ccccc2)cocc1-c1ccccc1	nt	nt	i	nt	nt
O=C(Nc1ccc(N2CCCC2)cc1)c1ccc2ccccc2c1	i	i	33.6	i	i
Cc1cccc(N=C2NN=C(c3c(C)[nH]c4ccccc34)CS2)c1	i	i	36	i	i
CC(=O)Nc1cc(-c2cccc(N)c2)cn2c(-c3ccccc3)cnc12	nt	nt	i	nt	nt
COc1cc(NC(=O)CCCOc2ccc(Cl)cc2Cl)c(C(=O)O)cc1OC	i	i	i	i	nt
CCOc1cc(/C=N/NC(=O)CNc2ccc(C)cc2)ccc1OC(=O)c1ccccc1	i	i	32.5	i	i
CSc1ccc(-c2cc3c(c4c2ccn4C)C2CCC3O2)cc1 (centres undefined)	nt	nt	i	nt	nt
SMILES	UBC9 SUMO inh	pCIP destab	NadD inh	PHOSPHO1 block	NadD conf
O=C(N/N=C/c1ccc(-c2ccccc2[N+](=O)[O-])o1)c1cncc(Br)c1	i	i	i	i	nt
COc1cccc(-c2cnc(C(O)c3ccc(C)c(F)c3)[nH]2)c1 (centres undefined)	nt	nt	i	nt	nt
O=c1[nH]c(=O)n2ncnc2[nH]1	nt	nt	i	nt	nt
O=C(N/N=C\c1ccc(-c2ccccc2[N+](=O)[O-])o1)C1COc2cc3ccccc3cc2O1 (centres undefined)	i	i	42.0	i	i
CCCn1c(SCC(=O)NCc2ccc(C)cc2)n[nH]c1=O	i	i	i	i	nt
Cc1cc2cc(CNC(=S)Nc3ccc(OC(F)(F)F)cc3)ccc2[nH]1	i	i	32.5	i	i
Cc1ccc(C(=O)COC(=O)c2cccc([N+](=O)[O-])c2)s1	nt	nt	i	nt	nt
Cc1cc2nc(-c3ccc(SCC(=O)Nc4ccc(S(=O)(=O)N5CCCC5)cc4)nc3)[nH]c2cc1C	i	i	40	i	i
O=C1NC[C@H](Cc2ccc(O)cc2)N(C[C@@H]2CCCN2C[C@H](Cc2ccc(O)cc2)N2C[C@H](Cc3ccccc3)N(CC3CCCCC3)C(=O)C2=O)C1=O	nt	nt	33	nt	i
O=C(O)c1cocc1C(=O)O	nt	nt	i	nt	nt
Nc1c(C(=O)Nc2ccc(Br)cc2)sc2nc(-c3ccco3)ccc12	72	i	51	i	i
COc1ccc(C(=O)NC2CCN(CC(=O)NCc3ccccc3F)CC2)cc1	i	i	40	i	i
CCOc1ccc(NC(=O)c2cccc(S(=O)(=O)NCc3cccnc3)c2)cc1	nt	nt	i	nt	nt
